Some of the results follow. Results filed as inconclusive are left out. A number with no mark means an inactive call. Calls come from the whole dose curve; as a rule, active = well fitted inhibition curve with a large enough effect; inconclusive = small, poorly fitted or top-dose-only effect; inactive = flat fitted curve, though single readings scatter.
Target: Luciferin 4-monooxygenase (Photuris pensylvanica) (UniProt Q27757)
Test: Secondary assay for Inhibitors of Human Pyruvate Kinase M2 isoform: FLuc Counterscreen
Details: Kinase-Glo firefly luciferase, luminescence, 8 min; series mostly up to 57.5 µM; activity, negative = inhibition: at the top concentration
Procedure: NIH Chemical Genomics Center [NCGC] Matthew G. Vander Heiden, M.D., Ph.D. [Harvard Medical School, 77 Avenue Louis Pasteur, Boston, MA 02115] MLPCN Grant: 1 R03 MH085679-01 NCGC Assay Overview: Luciferase (Kinase-Glo, Promega Corporation) was assayed for its ability to generate light using ATP and luciferin as substrates. The ATP concentration in the assay (10 uM) was within the linear range of enzyme activity for the assay conditions used. This assay was used as an counter screen for human pyruvate kinase M2 isoform.
NCGC Assay Protocol Summary: Four uL of substrate mix (final concentration, 50 mM imidazole pH 7.2, 50 mM KCl, 7 mM MgCl2, 10 uM ATP, 0.01% Tween 20, 0.05% BSA) was dispensed into white 1536 well plates. Twenty-three nL of compound was delivered by a pin tool and 2 uL of luciferase detection mix (Kinase-Glo, Promega)) was added. Following 8-minute incubation at ambient temperature, luminescence was measured by a ViewLux (Perkin Elmer) at 5 seconds exposure/plate.

Row | SMILES | activity, negative = inhibition [%]
1 | Cc1ccc(Nc2c(-c3ccc(C)s3)nc3ccccn23)cc1 | -2.62
2 | Cc1ccc(-c2nc3ccccn3c2Nc2ccc(F)cc2)o1 | 3.49
